PubChem BioAssay (Tox21)
Inconclusive results are not listed. Activity calls are given as the source filed them. Unless noted, the call rests on the fitted dose curve; in most records, active means well fitted curve in the direction sought with a large enough effect in the repeat runs; inconclusive means weak or mixed curves; inactive means no such curve, though single readings can be large; an effect the other way counts as inactive or inconclusive.

How the values were obtained:
[1] = qHTS assay to identify small molecule antagonists of the peroxisome proliferator-activated receptor delta (PPARd) signaling pathway - cell viability counter screen (AID 743213); further: nearly all actives have a fitted effect of over 50% in size
Method in brief: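 Agonist-stimulated (L165041, 300 nM final) HEK293H PPARd UAS-bla cells are exposed to compounds for 17 h at 37 C, and ATP-based luminescence (CellTiter-Glo) from the same wells reports cytotoxicity.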

[2] = molecular target: Peroxisome proliferator-activated receptor delta (Homo sapiens) (UniProt Q03181); assay: qHTS assay to identify small molecule antagonists of the peroxisome proliferator-activated receptor delta (PPARd) signaling pathway (AID 743215; active means well fitted inhibition curve with a large enough effect in the signal ratio in the repeat runs, not every such curve was filed as active; the % refers to the signal ratio; further: series mostly up to about 62 µM)
Method in brief: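 PPARd-bla HEK293H cells (UAS-bla reporter) preincubated 5 h, then given compound plus 300 nM final L165041 agonist for 17 h at 37 C. Beta-lactamase activity read by LiveBLAzer B/G FRET substrate fluorescence after 2 h at room temperature.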

[3] = qHTS assay to identify small molecule agonists of the farnesoid-X-receptor (FXR) signaling pathway - cell viability counter screen (AID 743218); further: nearly all actives have a fitted effect of over 45% in size
Method in brief: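 FXR-UAS-bla HEK 293T cells exposed to compounds for 16 h at 37C. Cytotoxicity read in the same wells by CellTiter-Glo luminescence after 30 min at room temperature, following the beta-lactamase FRET read.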

[4] = qHTS assay to identify small molecule antagonists of the farnesoid-X-receptor (FXR) signaling pathway - cell viability counter screen (AID 743221; active means well fitted cell-killing curve with a large enough effect in the repeat runs, not every such curve was filed as active; further: nearly all actives have a fitted effect of over 50% in size)
Method in brief: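 CellTiter-Glo, 30 min RT, luminescence; same wells as the LiveBLAzer FRET read. Cells: FXR-UAS-bla HEK 293T. Treatment: compound with chenodeoxycholic acid 50 uM final, 16 h at 37 C.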

[5] = molecular target: Vitamin D3 receptor (Homo sapiens) (UniProt P11473); assay: qHTS assay to identify small molecule agonists of the vitamin D receptor (VDR) signaling pathway (AID 743222; calls by dose curve)
Method in brief: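 VDR-bla cells plated 4 h at 37 C, then exposed to compounds for 16 h at 37 C. Beta-lactamase reporter activity measured by fluorescence after 2 h room-temperature loading with LiveBLAzer B/G FRET substrate.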

[6] = molecular target: Vitamin D3 receptor (Homo sapiens) (UniProt P11473); assay: qHTS assay to identify small molecule antagonists of the vitamin D receptor (VDR) signaling pathway (AID 743223; active means well fitted inhibition curve with a large enough effect in the signal ratio in the repeat runs, not every such curve was filed as active; the % refers to the signal ratio)
Method in brief: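 After VDR-bla cells are plated and left 4 h at 37C, DMSO-dissolved compounds and 3 nM (final) calcitriol agonist are added. Incubation continues 16 h at 37C; FRET beta-lactamase substrate then develops 2 h at room temperature.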

[7] = qHTS assay to identify small molecule agonists of the vitamin D receptor (VDR) signaling pathway - cell viability counter screen (AID 743224); further: series mostly up to about 63 µM; nearly all actives have a fitted effect of over 50% in size
Method in brief: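 VDR-bla cells, 4 h after plating, exposed to compounds for 16 h at 37C; viability then read in the same wells as CellTiter-Glo luminescence after 30 min at room temperature, following the bla FRET read.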

[8] = molecular target: Bile acid receptor (Homo sapiens) (UniProt Q96RI1); assay: qHTS assay to identify small molecule antagonists of the farnesoid-X-receptor (FXR) signaling pathway (AID 743217; active means well fitted inhibition curve with a large enough effect in the signal ratio in the repeat runs, not every such curve was filed as active; the % refers to the signal ratio)
Method in brief: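 FXR-UAS-bla HEK 293T cells (beta-lactamase reporter) given compound plus chenodeoxycholic acid (50 uM final), 16 h at 37C. LiveBLAzer B/G FRET substrate added for 2 h at room temperature; fluorescence read.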

[9] = molecular target: Bile acid receptor (Homo sapiens) (UniProt Q96RI1); assay: qHTS assay to identify small molecule agonists of the farnesoid-X-receptor (FXR) signaling pathway (AID 743220; active means well fitted activation curve with a large enough effect in the signal ratio in the repeat runs, not every such curve was filed as active; the % refers to the signal ratio)
Method in brief: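 Beta-lactamase reporter under UAS control in GeneBLAzer FXR HEK 293T cells (5000/well) measured with LiveBLAzer FRET substrate after 2 h at room temperature. Compound exposure lasted 16 h at 37C.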
On the % scale 0 is the no-effect control and ±100 the full control effect.

Chain of Vitamin D3 receptor (Homo sapiens) (P11473 whole entry, looked up): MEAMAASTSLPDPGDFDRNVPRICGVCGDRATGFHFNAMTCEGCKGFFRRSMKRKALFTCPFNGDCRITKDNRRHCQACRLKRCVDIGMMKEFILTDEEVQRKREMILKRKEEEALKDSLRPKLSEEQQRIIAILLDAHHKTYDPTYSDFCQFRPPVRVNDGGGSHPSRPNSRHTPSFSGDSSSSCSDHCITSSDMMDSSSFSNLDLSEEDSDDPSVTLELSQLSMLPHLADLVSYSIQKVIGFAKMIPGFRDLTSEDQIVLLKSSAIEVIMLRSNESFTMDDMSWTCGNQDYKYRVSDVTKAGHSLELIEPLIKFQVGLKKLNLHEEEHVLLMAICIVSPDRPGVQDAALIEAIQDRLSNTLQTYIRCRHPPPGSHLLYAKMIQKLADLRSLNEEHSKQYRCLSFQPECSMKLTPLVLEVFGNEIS
Chain of Peroxisome proliferator-activated receptor delta (Homo sapiens) (Q03181 whole entry, looked up): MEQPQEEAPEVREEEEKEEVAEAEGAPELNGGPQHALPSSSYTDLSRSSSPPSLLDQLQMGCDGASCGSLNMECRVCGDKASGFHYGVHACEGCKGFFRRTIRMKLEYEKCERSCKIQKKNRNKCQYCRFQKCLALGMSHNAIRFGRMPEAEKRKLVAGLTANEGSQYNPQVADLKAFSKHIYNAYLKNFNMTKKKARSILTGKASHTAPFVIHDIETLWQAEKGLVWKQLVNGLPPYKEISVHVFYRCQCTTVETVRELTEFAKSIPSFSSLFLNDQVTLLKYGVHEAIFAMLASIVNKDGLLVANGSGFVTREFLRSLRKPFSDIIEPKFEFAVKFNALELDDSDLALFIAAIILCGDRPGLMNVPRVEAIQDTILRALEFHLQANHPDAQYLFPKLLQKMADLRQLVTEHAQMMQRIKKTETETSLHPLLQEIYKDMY
Chain of Bile acid receptor (Homo sapiens) (Q96RI1 whole entry, looked up): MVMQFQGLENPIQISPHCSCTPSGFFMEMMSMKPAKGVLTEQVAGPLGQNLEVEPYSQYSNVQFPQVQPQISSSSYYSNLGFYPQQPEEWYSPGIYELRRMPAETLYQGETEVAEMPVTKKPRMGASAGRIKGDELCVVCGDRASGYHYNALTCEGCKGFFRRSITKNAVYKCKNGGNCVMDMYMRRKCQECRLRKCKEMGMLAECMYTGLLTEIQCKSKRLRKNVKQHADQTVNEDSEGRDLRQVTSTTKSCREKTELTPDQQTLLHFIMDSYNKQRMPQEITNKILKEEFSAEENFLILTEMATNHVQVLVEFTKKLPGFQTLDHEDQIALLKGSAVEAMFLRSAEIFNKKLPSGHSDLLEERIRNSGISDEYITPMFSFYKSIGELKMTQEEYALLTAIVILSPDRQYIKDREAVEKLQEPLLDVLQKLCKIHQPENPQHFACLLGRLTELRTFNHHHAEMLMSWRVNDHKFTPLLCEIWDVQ

COc1cc(NS(=O)(=O)c2ccc(N)cc2)ncn1
inactive: outcome [1] | outcome [2] | outcome [3] | outcome [4]

CN(C)CCCN(C)C
inactive: viability change, negative = cytotoxic [1] 1.43% [at 6.26 µM] | ratio activity, negative = inhibition [2] 5.28% [at 6.26 µM] | viability change, negative = cytotoxic [3] 2.3% [at 5.95 µM] | activity change, negative = cytotoxicity [4] 0.644% [at 5.95 µM] | activation [5] -2.68% [at 6.01 µM] | activity change, negative = inhibition [6] -1.32% [at 6.95 µM] | activity change, negative = cytotoxicity [7] 0.624% [at 5.95 µM]

COc1cc(OC)cc(OC)c1
inactive: outcome [1] | outcome [2] | outcome [8] | outcome [3] | outcome [9] | outcome [4] | outcome [5] | outcome [6] | outcome [7]
